High-throughput results deposited in PubChem by National Center for Advancing Translational Sciences (NCATS).
Shown are actives, neighbours in structure and some others; about 15% of the full set was active somewhere.
SARS PLP yeast: qHTS of Yeast-based Assay for SARS-CoV PLP; S. cerevisiae expressing SARS-CoV PLpro, growth rescue; Potency, µM (titrated, usually from 32.9 µM), for the others: top-dose activity, positive = growth rescue, usual class: activators; 330,000 tested, 0.19% active; AID 485353, 2010; calls by dose curve; also: potency is read from the fitted curve at half-maximal effect; 0% is about no effect; nearly all actives have a fitted effect of over 55% in size
HCV inh: qHTS Assay for Inhibitors of Hepatitis C Virus (HCV). AID 651820, 2012. 340,000 tested, 3.4% active. Huh7.5.1 HCVcc-Cre infection, luciferase reporter, 44 h. Potency, µM (highest dose often 41.8 µM), without a hit: at the highest dose activity change, negative = inhibition, most hits filed as inhibitors; also: potency is read from the fitted curve at half-maximal effect; % is scaled to controls: 0 for no effect and ±100 for the full control effect
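Infectious HCVcc-Cre (~0.5 moi) was added to cells just after compound, with cells seeded 4 h earlier at 1,000 per well. Luciferase activity after 44 h culture reported infection; substrate was incubated 15 min at room temperature before reading.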
Pf growth 96h: Primary qHTS for delayed death inhibitors of the malarial parasite plastid, 96 hour incubation. P. falciparum luciferase reporter growth, 96 h. Potency, µM (series often up to 28.7 µM), without a hit: at the top dose activity change, negative = inhibition, hits mostly inhibitors. 320,000 tested, 6.9% active; also: potency is read from the fitted curve at half-maximal effect; % is scaled to controls: 0 for no effect and ±100 for the full control effect
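Parasite growth measured via integrated firefly luciferase reporter in P. falciparum. Infected erythrocytes at 2% hematocrit, 0.05% parasitemia final were treated 96 hours at 37 C under 5% CO2, and luminescence was read.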
Pf growth 48h: Primary qHTS for delayed death inhibitors of the malarial parasite plastid, 48 hour incubation. Potency, µM (titrated, usually from 28.7 µM), for inactives: top-dose activity change, negative = inhibition, most hits filed as inhibitors. AID 504832, 2011. P. falciparum luciferase growth in erythrocytes, 48 h. 310,000 tested, 5.9% active; also: potency is read from the fitted curve at half-maximal effect; % is scaled to controls: 0 for no effect and ±100 for the full control effect
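Here the parasites carry a stable luciferase gene and grow inside erythrocytes in Albumax-based RPMI medium with compound for one erythrocytic cycle. Activity is scored as loss of luminescent signal.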
Sm TGR inh: qHTS Assay for the Inhibitors of Schistosoma Mansoni Peroxiredoxins | Schistosoma mansoni thioredoxin glutathione reductase (TGR), Q962Y6 | purified TGR, DTNB reduction, TNB absorbance 405 nm | Potency, µM (highest dose often 114 µM), for inactives: at the top dose activity change, negative = inhibition, usual class: inhibitors | 360,000 tested, 3% active | AID 485364, 2010; also: potency is read from the fitted curve at half-maximal effect; % is scaled to controls: 0 for no effect and ±100 for the full control effect; nearly all actives have a fitted effect of over 60% in size
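First, TGR (20 nM dispensed) and NADPH were mixed with compound. Second, a 15 min room-temperature incubation followed. Third, further NADPH and then DTNB were added to start the reaction. Finally, TNB absorbance was monitored kinetically.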
HCMV inh: qHTS Assay for inhibitors of the human cytomegalovirus (HCMV) | activity change, negative = inhibition, % at 57.5 µM | AID 1259415, 2018 | HFF cells, HCMV-luciferase reporter, 72 h; hits give low values | 410,000 tested, 4.5% active; in the data active = activity change below about -60%; inconclusive = no clear call, values can overlap the other calls; inactive = above about -39%; also: % is scaled to controls: 0 for no effect and ±100 for the full control effect
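Compounds were evaluated in HFFs infected with an HCMV luciferase reporter virus (MOI 1 PFU/cell). Luciferase in lysates collected 72 h post infection served as the replication measure.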
Numbers without * were called inactive; u = inconclusive; x = not tested or not shown; ! = not confirmed by another sample; [ ] = another dose, or the depositor's remark. Unless noted, calls follow the shape of the dose curve; as a rule, active = well fitted curve in the direction sought with a large enough effect; inconclusive = small, poorly fitted or top-dose-only effect, or another doubt; inactive = no such curve, though single readings can be large; an effect the other way counts as inactive or inconclusive.

SMILES	SARS PLP yeast	HCV inh	Pf growth 96h	Pf growth 48h	Sm TGR inh	HCMV inh
Cc1ccc(CC2(C)C(=O)Nc3c(Cl)ccc(Cl)c32)cc1 (configuration not stated)	x	x	x	x	x	9
Cc1nc([N+](=O)[O-])c(SCC(N)=O)n1Cc1ccccc1	0%	14%	28%	-5%	0%	-32
COc1ccc(NC(=S)N2CCC(c3nc4ccc(Cl)cc4[nH]3)CC2)c(OC)c1	1%	-27%	34%	26%	-11%	u
Cc1cc(CNC(=O)CC2C(=O)NCCN2Cc2ccc(-c3ccccc3)cc2)nn1C (configuration not stated)	9%	-19%	9.3µM*	-13%	-26%[57.1 µM]	4
COC(=O)[C@]1(Cc2ccccc2)N[C@H](c2ccc(-c3ccc(Cl)c(Cl)c3)cc2)[C@@H]2C(=O)N(C)C(=O)[C@@H]21	0%	u	9.3µM*	5.9µM*	u	33
COc1ccc(C(=O)n2nc(-c3ccco3)nc2NCc2cccs2)cc1OC	x	x	x	x	20µM*	44
CCOC(=O)c1c(NC(=O)CN2CCCCC2)sc(CN(C)C)c1-c1ccccc1	0%	22µM*	8%	1%	7%	-26
CCN1CCc2c(sc(NC(=O)c3ccc(S(=O)(=O)N(C)CC4CCCO4)cc3)c2C(N)=O)C1 (configuration not stated)	5%	-28%	10µM*	u	6%	-2
Cn1c(N)c(C(=O)COC(=O)c2ccccc2C(=O)c2ccccc2)c(=O)n(C)c1=O	1%	9%	-113%	13µM*	-17%	0
Cc1nc2scc(-c3ccc(C(C)(C)C)cc3)c2c(=O)n1N	-1%	-11%	-8%	17%	-3%	-78*
CN1CCN(c2nc(-c3ccc(Cl)cc3)nc3ccccc23)CC1	1%	-26%	u	1%	10%	67
O=C(NCc1cccs1)[C@@H]1CSC2c3ccccc3C(=O)N21 (some centres not stated)	1%	-5%	-17%	-1%	18%	-18
O=C(O)CCCC(=O)OCCCCc1cccs1	1%	-4%	5.2µM*	18%	-1%	-22
COC(=O)c1ccc(N2C(=O)CC(N3CCOCC3)C2=O)cc1 (configuration not stated)	-24%	2%	-20%	1%	u	19
COc1cc(C#N)ccc1OCC(=O)Nc1cccc(S(=O)(=O)N(C)c2ccccc2)c1	x	x	x	x	x	17
Cc1cc(Cl)ccc1NC(=O)C(=O)NCc1ccco1	x	x	x	x	-8%	16
Cc1cc(-c2nnc(SCC(=O)Nc3ccc(Br)cc3F)n2N)n[nH]1	-2%	8%	u	-14%	-6%	-21
COC(=O)CCCC1=CC2=C(c3ccccc3)C(=O)C(C)(OC(=O)C3CCCC3)C(=O)C2=CN1C1CC1 (configuration not stated)	1%	5%	u	u	u	-61*
N#C/C(=N\Nc1ccc(F)cc1)C(=O)C1CC1	-4%	11%	-14%	24%	0%	8
O=C1C(C2=C(O)c3ccccc3C2=O)=Nc2ccccc21	-15%	10µM*	24%	6%	u	-78*
Cc1ccc2[nH]cc(CCNC(=O)/C=C/c3ccco3)c2c1	-2%	-29%	u	u	28µM*	2
O=C1Nc2ccccc2O/C1=C\c1c(F)cccc1Cl	-2%	10µM*	-59%	u	10%	25
c1ccc(COc2ncnc3c2ncn3CCCNCc2ccc3c(c2)OCO3)cc1	x	-18%[8.37 µM]	x	x	x	-17
COCCCNC1=C(Cl)C(=O)c2ccccc2C1=O	0%	-15%	2.3µM*	4.1µM*	-32%	-22
CC(C)(C)NC(=O)COc1coc(CN2CCN(Cc3ccccc3)CC2)cc1=O	-5%	-1%	u	0%	0%	-29
SMILES	SARS PLP yeast	HCV inh	Pf growth 96h	Pf growth 48h	Sm TGR inh	HCMV inh
CCOC(=O)C1=CCN(S(=O)(=O)c2ccc(C)cc2)C1c1cccc(F)c1 (configuration not stated)	x	x	x	x	x	-37
COc1ccc(NC(=O)c2ccc(-c3ccccc3)cc2)cc1S(=O)(=O)N1CCOCC1	-6%	u	-25%	0%	10%	-68*
Cc1cccc(OCC(O)Cn2c(=N)n(CCN3CCCCC3)c3ccccc32)c1 (configuration not stated)	8%	7.1µM*	2.6µM*	2.9µM*	2%	-62*!
O=C(CNC(=O)c1ccco1)N=Nc1c(O)[nH]c2ccc(Br)cc12	-1%	6%	22%	27%	-23%	-20
COC(=O)c1cc(NC(=O)Cc2ccc(OC)c(OC)c2)cc(C(=O)OC)c1	4%	-23%	u	u	3%	49
CCOCCCNC(=O)CCNS(=O)(=O)c1ccc(C)cc1	0%	-3%	9.3µM*	5%	7%	71
CCOC(=O)N1CCC(Nc2cc(C)nc3c(-c4ccccc4OC)c(C)nn23)CC1	-3%	u	2%	9.3µM*	-5%	u
Cc1ccc(S(=O)(=O)CCC(=O)OCC(=O)NC(=O)c2ccccc2)cc1	-14%	17%	13%	2%	-1%	-15
CSc1ccc2nnc(-c3cccc(F)c3)n2n1	2%	u	u	-3%	8%	-31
c1ccc(CN2CCN(c3nc4ccccc4c4ccccc34)CC2)cc1	-22%	u	x	x	6%	u
Cc1cccc(NC(=S)N(CCCN2CCOCC2)Cc2cn(C)c3ccccc23)c1	-24%	-25%	u	-5%	-6%	-89*
O=C(NC1CCCc2ccccc21)c1ccc([N+](=O)[O-])cc1 (configuration not stated)	-2%	-10%	6%	2%	1%	9
O=C1C[C@@H]2c3c(cccc3CN1Cc1ccc(Br)cc1)C[C@@H](O)[C@H]2O	x	7%	x	x	x	-7
COc1ccccc1/C=C/C(=O)Nc1ccc2c(c1)OCCO2	-60%	-30%	13µM*	327%	-2%	42
N#Cc1c(N)sc(=S)c2c1CCCCC2	-8%	4%	u	4%	7.9µM*	u
CC1(C)NC(=O)N(CC(=O)Nc2cc(S(=O)(=O)N3CCOCC3)ccc2N2CCOCC2)C1=O	-1%	x	7.4µM*	19%	-6%	x
Cc1ccc(NC(=O)Nc2cc(S(=O)(=O)N(C)C)ccc2C)cc1	0%	-22%	-4%[5.75 µM]	12%	3%	26
CCC(C(=O)NCCc1ccccc1OC)n1nc(C)c2c(C)n(-c3ccccc3)nc2c1=O (configuration not stated)	2%	u	12µM*	-17%	-5%	-35
COc1ccc(C(=O)/C=C/c2ccsc2)cc1CSCC(=O)O	-4%	29%	6.6µM*	u	-30%	-39
